Bioassay records from PubChem.
An excerpt weighted towards active compounds, which were near 4.5% of everything screened.
EBNA-1 inhibitor: blocks EBNA-1 binding to DNA; EBNA-1 DNA binding, fluorescence polarization; inhibition, % at 14.8 µM; 300,000 tested, 0.34% active; in the data active = inhibition above about 28%
ZTA DNA inh: ZTA (EBV) inhibition in EBNA-1 counter-screen. P03206. inhibition, % at 11 µM. ZTA-DNA binding, fluorescence polarization. 320,000 tested, 0.15% active; in the data active = inhibition above about 33%
Target sequence (P03206 whole entry, looked up): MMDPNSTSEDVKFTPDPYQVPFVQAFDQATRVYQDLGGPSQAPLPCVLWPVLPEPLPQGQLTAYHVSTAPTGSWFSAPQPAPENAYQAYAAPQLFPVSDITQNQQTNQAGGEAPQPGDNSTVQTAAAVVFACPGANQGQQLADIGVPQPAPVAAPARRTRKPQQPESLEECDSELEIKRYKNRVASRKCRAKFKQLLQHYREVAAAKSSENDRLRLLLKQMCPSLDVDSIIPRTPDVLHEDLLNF
NR3A LBD binder: NR3A (human) ligand-binding domain modulation; NR3A LBD differential scanning fluorimetry, Tm shift; 0% = protein alone, 100% = glycine-bound protein; Tm shift relative to glycine control, % at 25 µM; 340,000 tested, 2.5% active; AID 1259313;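 active = melting temperature shift of at least 10% of the positive control shift, at one fixed dose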
Rpn11 inh: blocks the human proteasome subunit Rpn11. human 26S proteasome, Ub4-pepOG fluorescence polarization; 20S core pre-blocked with epoxomicin. inhibition, % at 20 µM. 360,000 tested, 0.59% active;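 active = inhibition at 20 µM, scaled to each plate's controls, above about 33%, limit read from the data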
Target sequence (O00487 whole entry, looked up): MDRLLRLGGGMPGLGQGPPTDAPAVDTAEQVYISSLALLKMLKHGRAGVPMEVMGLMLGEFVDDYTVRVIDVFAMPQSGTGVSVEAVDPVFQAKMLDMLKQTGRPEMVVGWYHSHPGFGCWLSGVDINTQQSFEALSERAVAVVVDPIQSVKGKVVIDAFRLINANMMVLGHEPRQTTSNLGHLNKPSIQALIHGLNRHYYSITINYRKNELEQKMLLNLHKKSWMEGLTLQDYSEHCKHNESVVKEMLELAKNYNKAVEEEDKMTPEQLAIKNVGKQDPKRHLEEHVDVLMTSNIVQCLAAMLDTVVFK
dFosB act: mouse delta FosB homodimer activation; P13346; activation, % at 25 µM; 340,000 tested, 0.99% active; purified delta FosB, TAMRA-CDK5 oligo fluorescence polarization; percent of positive-control signal above neutral wells;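 active = mean activation above about 17%, with every replicate also reaching it, limit read from the data, passing the limit was not always enough; inconclusive = only one of the two conditions met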
TPT1 inh: blocks Candida albicans tRNA 2'-phosphotransferase | recombinant caTPT1, FP RNA substrate dephosphorylation | inhibition, % at 5 µM | 300,000 tested, 0.81% active | AID 1962;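 active = inhibition above the mean of all tested compounds plus 3 SD, set per screening campaign, cut at about 24% in these data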;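 note: plate controls were DMSO alone for no effect and ferristatin control at 100 nM for full effect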
An asterisk follows results filed as active; ? = inconclusive; nt = not tested or not shown.

SMILES	EBNA-1 inhibitor	ZTA DNA inh	NR3A LBD binder	Rpn11 inh	dFosB act	TPT1 inh
CC1=C(C(=O)NC2CCC(C)CC2)C2(CCC(C)CC2)OC1=O (stereo unspecified)	-4.4	5.1	13.5*	-1.3	-7.4	-1.9
CS(=O)(=O)c1ccc(Cl)c(NC(=O)Cc2ccccc2F)c1	5.3	9.9	0.8	-2.1	3.0	-0.3
CCCCOc1ccc(/C=N/NC(=O)c2csc(C)c2C)cc1	0.1	-1.7	28.1*	-8.1	-0.7	0.8
Cc1cccc(-n2nc(CC#N)c(C#N)c2N)c1	-9.6	-2.4	-3.7	9.5	3.4	5.0
CCOc1ccc(N(CC(=O)Nc2ccc(C)c(Cl)c2)S(C)(=O)=O)cc1	6.2	-1.8	-7.0	-2.3	-10.0	3.5
COc1ccc(-c2cc(C(=O)N3CCN(S(=O)(=O)c4ccccc4)CC3)[nH]n2)cc1	-4.8	-1.3	14.8*	0.3	-8.5	1.7
Cn1c(=O)c2c(ncn2CC(=O)N2CCN(c3ccc([N+](=O)[O-])cc3)CC2)n(C)c1=O	-2.6	13.7	18.0*	-2.9	0.2	-9.8
COc1ccc(-c2nc3nc(N)nn3cc2C)cc1F	-6.4	4.7	-1.6	0.9	-2.6	1.9
CC(=O)Nc1ccc(S(=O)(=O)Nc2nc3ccc(C)cc3s2)cc1	5.3	0.8	-4.5	-7.8	-6.5	2.6
CCOc1ccc(NS(=O)(=O)c2ccc(NS(=O)(=O)c3ccc(SC)cc3)cc2)cc1	2.2	2.1	28.5*	-0.5	-6.0	0.6
CCOC(=O)c1[nH]c2ccc(F)cc2c1NC(=O)c1cc(OC)c(OC)c(OC)c1	8.3	3.4	-7.0	-6.9	3.0	-6.7
O=C(Nc1ccccc1C(=O)O)c1ccccc1	-14.6	-10.3	5.7	-6.3	-2.1	-5.6
O=C(CSc1ncccn1)n1c2c(c3ccccc31)CCCC2	9.8	0.3	-44.6	-3.1	-0.3	-3.8
O=C(Nc1ccc(Cl)c(Cl)c1)Nc1nnc(CC2=CCCCC2)s1	7.8	18.6	-3.6	-1.1	5.3	-0.5
O=C(CCNc1n[nH]c(=O)[nH]c1=O)N/N=C/c1ccc(C(F)(F)F)cc1	9.7	5.1	-0.2	-2.9	-0.8	-5.0
C/C(=N\NC(=O)c1ccc(F)cc1)c1ccccn1	-18.8	-11.2	11.8*	23.7	-6.6	1.8
Nc1c(C(=O)OCC2CCCO2)c2nc3ccccc3nc2n1-c1ccc2c(c1)OCCO2 (stereo unspecified)	-11.4	4.6	-0.1	nt	nt	18.3
Cc1nn(-c2ccccc2)c(/N=C/c2ccc(O)cc2)c1-c1ccccc1	14.5	11.8	26.1*	-4.3	-3.2	0.6
CCNC(=O)c1ccc(NS(=O)(=O)c2ccc3[nH]c(=O)[nH]c3c2)cc1	1.2	-4.2	2.2	-0.7	-11.8	0.3
CCOC(=O)c1c(NC(=O)COC(=O)Cc2c[nH]c3ccccc23)sc(C(=O)N(C)C)c1C	-7.9	2.8	nt	4.1	-3.8	3.7
COC(=O)C(C(=O)N1CCN(C)CC1)C1CCCCCC1 (stereo unspecified)	2.8	4.5	12.5*	-7.5	-11.0	-3.1
Cc1ccc2[nH]c(=O)c(NC(N)=S)nc2c1	-13.3	-13.1	11.1*	0.0	-1.7	-5.0
Cc1cc(C)nc(SCC(=O)n2c3c(c4ccccc42)CCCC3)n1	10.1	-3.9	12.8*	-7.8	-8.6	-1.2
CCOC(=O)c1c[nH]c(=S)n(-c2ccccc2)c1=O	1.0	-5.1	12.9*	-1.9	1.6	1.0
CCC1CN(C(=O)N2CCC(C(=O)NCc3ccc(F)cc3)CC2)c2ccccc2O1 (stereo unspecified)	1.2	-10.2	-1.4	-1.0	-12.1	-1.7
SMILES	EBNA-1 inhibitor	ZTA DNA inh	NR3A LBD binder	Rpn11 inh	dFosB act	TPT1 inh
O=C(Nc1ccc(O)cc1)c1ccc(NC(=O)c2cccs2)cc1	4.7	5.3	27.9*	-1.8	-7.9	-2.6
COc1c2occc2c(OC)c2c(=O)cc(C(F)(F)F)oc12	10.9	-2.7	15.8*	2.8	-4.1	-1.3
CSc1ccc(/C=C2\CCn3c2nc2cc(C(=O)O)ccc2c3=O)cc1	1.8	-10.9	1.2	-15.4	1.2	-4.2
CCN(CC)S(=O)(=O)c1ccc(Oc2ccccc2)cc1	-6.7	7.6	12.7*	-1.8	-8.3	-0.9
C/C(=N/NS(=O)(=O)c1cc(C)ccc1C)c1c[nH]c2ccccc12	-4.0	-0.7	29.0*	6.2	-1.7	-4.6
C=C(C)C(O)Cc1c(OC)ccc(C(=O)/C=C/c2ccc(O)cc2)c1O (stereo unspecified)	nt	nt	25.0*	13.5	1.3	nt
CCC1(CC)C(=O)C2=C3C1[C@H](C(=O)OC)C=C(C(=O)OC)C[C@H]3n1c(=O)n(-c3ccccc3)c(=O)n1[C@H]2C (stereo partly specified)	8.5	8.2	1.4	4.4	2.6	-2.3
CNc1oc(-c2ccccc2F)nc1S(=O)(=O)c1ccc(C)cc1	-17.7	3.7	13.1*	-15.7	-5.7	-1.5
Fc1cccc(CN2CCN(Cc3nc(CCc4ccccc4)no3)CC2)c1	-5.5	3.8	-1.7	0.2	-6.2	1.4
CCOC(=O)c1c(C)[nH]c(C(=O)OC(C)C(=O)Nc2ccc(C)cc2)c1C (stereo unspecified)	nt	nt	nt	-3.9	nt	nt
Cc1ccc(S(=O)(=O)N/N=C/c2ccc(O)cc2O)cc1[N+](=O)[O-]	-5.9	-12.1	-0.2	-7.2	-1.7	-4.2
c1ccc(-c2noc(-c3ccccc3-c3ccccc3)n2)cc1	5.1	13.6	13.1*	2.6	-9.4	-2.1
O=C(Nc1ccc(NC(=S)NC(=O)c2ccccc2Cl)cc1)c1cccc(Cl)c1	6.0	4.5	18.3*	5.5	0.5	-3.6
CN(C)S(=O)(=O)c1ccc(C(=O)N2CCN(S(=O)(=O)c3ccc4c(c3)OCCO4)CC2)cc1	nt	nt	-0.8	6.9	-21.0	nt
CCOc1ccc(CNC2CCCc3ccccc32)cc1 (stereo unspecified)	-5.2	-10.2	-0.6	-0.5	-3.3	0.4
O=C(Nc1ccccc1C(=O)O)c1ccc(NC(=O)c2ccc(Br)o2)cc1	-6.3	-8.7	12.9*	6.6	-13.8	-0.2
CCOC(=O)c1[nH]ncc1CN1CCN(Cc2ccccc2)C(CCO)C1 (stereo unspecified)	-6.5	-15.7	-1.7	0.0	-3.8	-3.8
O=C(Nc1cccc(-c2nc3ccccc3o2)c1)c1cccnc1	1.9	-7.2	-2.0	-0.6	-28.3	-1.6
Nc1cccc(-c2nc3cc(S(=O)(=O)c4ccc5oc(-c6cccc(N)c6)nc5c4)ccc3o2)c1	7.4	18.3	23.6*	4.7	0.7	0.8
CNC(=O)c1cc(S(=O)(=O)NC2CCCCCC2)ccc1C	nt	nt	-0.7	-4.7	-4.6	nt
NS(=O)(=O)c1ccc2nc(NC(=O)c3ccc4ncsc4c3)sc2c1	7.3	-10.6	29.7*	4.3	15.7	-1.3
CCC(=O)Nc1ccc(NC(=O)c2ccc3ccccc3c2)cc1	-5.5	-17.1	10.1*	-2.4	4.7	0.2
CCc1ccc(NC(=O)Cn2cnc3c(=O)n(C)c(=O)n(C)c32)cc1	-0.8	0.4	-1.6	-0.2	-7.7	-4.0
